Eya2 inh – qHTS Assay for Inhibitors of the Phosphatase Activity of Eya2; Protein phosphatase EYA2 (Homo sapiens), O00167; recombinant Eya2, OMFP fluorescence dephosphorylation (OMFP is methylfluorescein phosphate); Potency, µM (top dose mostly 76.9 µM), most hits filed as inhibitors; actives 0.006% (n = 330,000); AID 488837, 2010
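Eya2 protein (added as 0.2 uM solution) was preincubated with compound for 10 min at ambient temperature in 50 mM HEPES pH 7.5, 50 mM NaCl, 5 uM MgCl2, 0.05% BSA, 1 mM DTT. OMFP (added at 50 uM) then reacted 10 min; fluorescence read at 485/525 nm.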
CtBP-E1A inh – qHTS Assay for Inhibitors of the CtBP/E1A Interaction; CtBP / adenovirus E1A interaction (AlphaScreen); AlphaScreen GST-E1A/His-CtBP binding, 1536-well; stronger effect = lower value; activity change, % (test concentration not listed); actives 0.49% (n = 340,000); AID 651724, 2012; in the data active = activity change below about -65%; inconclusive = mostly about -30% to -63%
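Homogeneous bead-based format: GST-tagged E1A captured on glutathione donor beads, His-tagged CtBP on nickel acceptor beads; compounds precede bead addition by 2 h at 37 °C.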
Six1-Eya2 blk – qHTS Assay for Inhibitors of the Six1/Eya2 Interaction; Homeobox protein SIX1 (Homo sapiens) + Protein phosphatase EYA2 (Homo sapiens), …; AlphaScreen GST-Six1/His-Eya2 binding, biochemical; stronger effect = lower value; activity change, % (test concentration not listed); actives 0.56% (n = 360,000); AID 651725, 2012; in the data active = activity change below about -65%; inconclusive = mostly about -30% to -63%
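AlphaScreen luminescence read after one hour at 37 °C in darkness. Pin-transferred compounds met GST-Six1 and His-Eya2 protein (5X stock 250 nM/500 nM) plus glutathione donor and Ni-chelate acceptor beads (5X, 50 ug/mL).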
uPA surface inh – qHTS for Inhibitors of Cell Surface uPA Generation; Potency, µM (titrated, usually from 38.3 µM), hits mostly inhibitors; AID 540303, 2011; actives 0.31% (n = 330,000); cell surface uPA generation assay, qHTS; active = well fitted inhibition curve with a large enough effect; inconclusive = small, poorly fitted or top-dose-only effect; inactive = no such curve, though single readings can be large or run the other way; tested in mouse RAW 264.7 cells; also: nearly all actives have a fitted effect of over 55% in size
L3MBTL1 inh – qHTS Assay for the Inhibitors of L3MBTL1; Lethal(3)malignant brain tumor-like protein 1 (Homo sapiens), Q9Y468; AlphaScreen L3MBTL1–H3K9me1 peptide binding; Potency, µM (doses to about 57.1 µM), actives largely listed as inhibitors; actives 0.66% (n = 230,000); AID 485360, 2010; also: nearly all actives have a fitted effect of over 60% in size
Target sequence (Q9Y468 whole entry, looked up): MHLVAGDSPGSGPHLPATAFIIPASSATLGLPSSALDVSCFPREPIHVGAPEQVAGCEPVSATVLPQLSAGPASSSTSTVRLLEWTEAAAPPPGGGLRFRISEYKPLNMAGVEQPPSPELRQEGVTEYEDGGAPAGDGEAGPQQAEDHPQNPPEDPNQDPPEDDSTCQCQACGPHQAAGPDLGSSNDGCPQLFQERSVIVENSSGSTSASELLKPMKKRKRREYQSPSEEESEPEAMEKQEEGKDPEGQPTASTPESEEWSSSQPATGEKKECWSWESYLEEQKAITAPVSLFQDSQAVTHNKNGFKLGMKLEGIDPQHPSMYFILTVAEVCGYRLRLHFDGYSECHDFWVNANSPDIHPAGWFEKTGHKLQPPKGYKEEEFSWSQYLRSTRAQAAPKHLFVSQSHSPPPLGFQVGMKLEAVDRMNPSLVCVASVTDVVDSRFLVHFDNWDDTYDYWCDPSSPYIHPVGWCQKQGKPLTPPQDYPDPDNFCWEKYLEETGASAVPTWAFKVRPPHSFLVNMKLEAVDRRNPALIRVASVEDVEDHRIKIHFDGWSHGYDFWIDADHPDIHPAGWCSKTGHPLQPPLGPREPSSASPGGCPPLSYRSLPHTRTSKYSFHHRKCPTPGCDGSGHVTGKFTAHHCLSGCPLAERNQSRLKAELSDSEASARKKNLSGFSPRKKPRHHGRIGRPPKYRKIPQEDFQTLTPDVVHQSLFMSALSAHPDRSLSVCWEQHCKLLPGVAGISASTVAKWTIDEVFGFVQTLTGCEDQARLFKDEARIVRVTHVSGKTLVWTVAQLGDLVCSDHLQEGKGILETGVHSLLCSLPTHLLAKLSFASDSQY
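AlphaScreen assay: L3MBTL1 (50 nM final) was preincubated 30 min at room temperature with biotinylated H3(1-15)K9me1 peptide (75 nM final), then 30 min with library compounds; streptavidin donor and nickel chelate acceptor beads (10 ug/mL final) added, 30 min dark.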
USP2a block – qHTS Assay for Inhibitors of Ubiquitin-specific Protease USP2a Using CHOP2 as the Reporter; Ubiquitin carboxyl-terminal hydrolase 2 (Homo sapiens), O75604; USP2 core, Ub-CHOP2 coupled fluorogenic reporter, 485/531; Potency, µM (highest dose often 38.3 µM), most hits filed as inhibitors; actives 0.01% (n = 330,000)
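Cell-free coupled assay: 10nM USP2 core preincubated 30min RT with compound in Tris-HCl pH 8.0/CaCl2/CHAPS buffer, then 25nM Ub-CHOP2 and 25nM reporter substrate; fluorescence (Ex 485/Em 531) read after 60min RT, normalized to NEM inhibition, concentration-response curves fitted.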
A number is an active result; – = inactive; ? = inconclusive; · = no result given; ! = not active in a repeat; [ ] = remark or other dose. In the library only some 1.2% were active in any assay of this set; here they are far more common. Unless noted, calls follow the shape of the dose curve; as a rule, active = well fitted curve in the direction sought with a large enough effect; inconclusive = small, poorly fitted or top-dose-only effect, or another doubt; inactive = no such curve, though single readings can be large; an effect the other way counts as inactive or inconclusive.

SMILES	Eya2 inh	CtBP-E1A inh	Six1-Eya2 blk	uPA surface inh	L3MBTL1 inh	USP2a block
NC(=O)c1ccccc1NC(=O)c1cccc(C(=O)Nc2ccccc2C(N)=O)n1	·	-76.1	-83.0	–	·	·
COc1ccccc1CNc1ccc(N2CCCCC2)cc1	–	?	?	–	?	–
COc1ccc2c(COC(=O)CC3Sc4ccccc4NC3=O)cc(=O)oc2c1 (centres undefined)	–	–	–	–	?	–
C=CCN(CC=C)CCCOc1ccc(C)cc1OC	–	–	–	–	–	–
Cc1ccsc1/C=N/Nc1nc(=O)[nH]nc1C	–	-94	-83	–	·	–
CN(C)S(=O)(=O)c1cccc(NC(=S)N/N=C/c2cc(Br)ccc2O)c1	–	-94	-88	–	10µM	–
CCCCNc1c(-c2ccc(SC(C)CC)cc2)nc2cnccn12 (centres undefined)	–	–	–	?	–	–
CCCN1C(=O)C(=O)c2cc(Cl)ccc21	–	–	–	5.62µM	–	–
Cn1ccc2cc(-c3ccc4ncnc(NCc5cccs5)c4c3)ccc21	–	·	·	7.9µM	–	–
Cn1nnnc1Sc1ncnc2scc(Br)c12	–	·	·	2.82µM	–	–
O=C(O)C1Nc2c(Cl)cc(Cl)c(Cl)c2C2C=CCC12 (centres undefined)	·	·	–	–	·	·
COc1cccc(Nc2ccc(N3CCCCC3)cc2)c1OC	–	·	·	–	35µM	–
CCN1C(=O)[C@H]2[C@H]3CN=C(SC)N3[C@@](CC)(C(=O)OC)[C@H]2C1=O	–	–	–	–	–	–
NC(=S)N=Nc1c(O)[nH]c2cc(F)c(F)cc12	–	-71	-65	–	–	–
O=c1c(-c2ccccc2)cocc1-c1ccccc1	·	–	–	·	·	·
O=C(CCS(=O)(=O)c1ccccc1Cl)NCCC1=CCCCC1	–	–	–	–	·	–
O=C(NNC(=O)c1ccccn1)c1cccc([N+](=O)[O-])c1	–	-66	-82	–	–	–
COC1=CC(=O)C=C(OC)C1=O	·	–	–	?	·	·
Cc1ccc(NCCN(C)C)c2c(=O)c3cc(O)ccc3sc12	·	-67.9	?	–	·	·
Cc1[nH]n(-c2ccccc2)c(=O)c1N=Nc1ccccc1O	–	-81	-87	–	–	–
CCOC(=O)c1sc(NC(=O)C2CCCCC2)nc1C	·	·	–	–	·	·
C/C(=N\N1C(=O)c2ccccc2NC1c1ccco1)c1ccccc1O (centres undefined)	–	·	–	7.9µM	–[11.4 µM]	–
Cc1ccc(-c2nc3c(c(SCC(=O)Nc4cccc(C(=O)O)c4)n2)Cc2cccc(C)c2O3)cc1	–	·	·	·	5.6µM	–
NC(c1ccccc1)c1csc(Nc2ccccn2)n1 (centres undefined)	·	-90	-89	·	·	·
COc1cc(C(=O)Oc2ccc(Br)cc2C(=S)N2CCOCC2)cc(OC)c1OC	–	-71.3	-83.4	–	·	–
Cc1ccc(S(=O)(=O)N2CCN(C(=O)COC(=O)c3cccc(Cl)c3)CC2)c(C)c1	–	–	–	–	–	–
